Assay outcomes: PubChem BioAssay, National Center for Advancing Translational Sciences (NCATS)
Most compounds without a hit are left out; they make up all but 9.2% or so of the library.
Rab9 prom act = activators of Rab9 promoter | 320,000 compounds, 2.8% hits | AID 485297 | Potency, µM (top dose mostly 9.22 µM), most hits filed as activators | Huh7 Rab9 promoter-luciferase reporter, luminescence, 24 h; also: nearly all actives have a fitted effect of over 60% in size
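Rab9 promoter-driven luciferase in stably transfected Huh7 cells; 1500 cells/well rested 2 h, exposed to compound in DMSO for 24 h at 37 °C, 5% CO2. Luminescence read 10 min after adding luciferase reagent at ambient temperature.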
ELG1 repair inh = ELG1-dependent DNA repair inhibition; HEK293T ELG1-luciferase reporter, luminescence, 16 h; DNA damage induced by 5-fluorouridine; Potency, µM (highest dose often 46.1 µM), most hits filed as inhibitors; 330,000 compounds, 2.3% hits; also: nearly all actives have a fitted effect of over 55% in size
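In this reporter screen, reduction of luminescence relative to DMSO vehicle indicated activity. Compounds and 5-fluorouridine were added together to 2,000 cells per well, incubated for 16 hr at 37 °C, then developed with ONE-Glo.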
NPC1 prom act = activators of NPC1 promoter. Potency, µM (highest dose often 9.22 µM), usual class: activators. 320,000 compounds, 2.4% hits. Huh7 NPC1 promoter luciferase reporter, 24 h; also: nearly all actives have a fitted effect of over 60% in size
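In 1536-well qHTS, Huh7 cells harboring an NPC1 promoter–luciferase construct received compound for 24 h; activation was quantified by luminescence following luciferase reagent addition.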
FLuc modulator = inhibits or activates purified firefly luciferase, miR-21 counter-screen | P08659 | purified FLuc, Km substrates, luminescence inhibition | Potency, µM (doses to about 57.5 µM), actives largely listed as inhibitors | 360,000 compounds, 6.9% hits; also: nearly all actives have a fitted effect of over 55% in size
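Biochemical qHTS of compounds, final roughly 60 µM downward over six points, against 10 nM purified firefly luciferase using Km concentrations of substrates (10 uM D-luciferin, 10 uM ATP) in Tris acetate pH 7.5 buffer; luminescence output.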
SMN2 splice up = SMN2 splice variant enhancement | HEK293 SMN2-luciferase splicing reporter, luminescence, 30-36 h | Potency, µM (top dose mostly 46.1 µM), most hits filed as activators | 210,000 compounds, 2.8% hits | AID 1458; also: nearly all actives have a fitted effect of over 55% in size
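qHTS luciferase splicing reporter: luminescence rises when SMN2 exon 7 is included in transfected HEK293 cells. Compound exposure lasted 30-36 h at 37C, with 4.5 mM final sodium butyrate as control, followed by a ONE-Glo read.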
ELG1 genotox = genotoxicity induction in ELG1-luciferase HEK293T cells | HEK293T ELG1-luciferase reporter, luminescence, 16 h | 330,000 compounds, 1.3% hits | Potency, µM (highest dose often 46 µM), most hits filed as activators; also: nearly all actives have a fitted effect of over 60% in size
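After overnight (16 hr) compound treatment at 37 °C, ELG1-luciferase HEK293T cells were lysed with ONE-Glo; luminescence quantified 30 min later at room temperature.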
ELG1 FLuc counter = luciferase inhibition in cell-free luciferin readout for ELG1 hits; AID 624247; 350 compounds, 3% hits; shares compounds with ELG1 repair inh; cell-free firefly luciferase luminescence counter-screen, ViewLux; Potency, µM (series often up to 46.1 µM), most hits filed as inhibitors
ELG1 Luc conf = human ELG1 repair inhibition, luciferase-tagged ELG1 confirmation | Potency, µM (series often up to 46.1 µM), hits mostly inhibitors | HEK293T ELG1-luciferase levels, luminescence; cells co-treated with 5-fluorouridine | 670 compounds, 68% hits | shares compounds with ELG1 repair inh | AID 624248; also: nearly all actives have a fitted effect of over 55% in size
ELG1 MMS Luc = confirmation of human ELG1 repair inhibitors, MMS stimulated; HEK293T luciferase-tagged ELG1 level, MMS stimulated; shares compounds with ELG1 repair inh; 670 compounds, 53% hits; Potency, µM (series often up to 46.1 µM), actives largely listed as inhibitors; also: nearly all actives have a fitted effect of over 60% in size
ELG1 5-FU = confirmation of ELG1 repair inhibitors: viability with 5FU; shares compounds with ELG1 repair inh; cell viability with 5-FU, ELG1-dependent repair; Potency, µM (doses to about 46.1 µM), most hits filed as cytotoxic; 670 tested, under 10 active;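 also: ELG1-luc HEK293T cells cotreated with 5-fluorouridine at 10 µM final; viability measured 16 h after compound addition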
ELG1 MMS viab = confirmation of ELG1 repair inhibitors: viability with MMS. shares compounds with ELG1 repair inh. Potency, µM (highest dose often 46.1 µM), hits mostly cytotoxic. 670 compounds, 33% hits. Cell viability with MMS, ELG1-dependent DNA repair;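 also: ELG1-luc HEK293T cells co-treated with 10 µM MMS; viability read 16 h after compound addition; nearly all actives have a fitted effect of over 60% in size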
ELG1 unstim viab = counter-screen for ELG1 repair inhibitors: unstimulated cell viability; 900 compounds, 8% hits; Potency, µM (highest dose often 45.9 µM), usual class: cytotoxic; shares compounds with ELG1 repair inh; cell viability counter-screen, unstimulated, luminescence;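 also: compound exposure lasted 16 hours before reading; nearly all actives have a fitted effect of over 55% in size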
FLuc enzyme = inhibits purified firefly luciferase, counter-screen for ELG1 hits | 350 compounds, 10% hits | purified firefly luciferase, luminescence counter-screen | shares compounds with ELG1 repair inh | Potency, µM (highest dose often 57.5 µM), usual class: inhibitors
Of the large screens only hits and unclear results are named; the others gave an inactive call (follow-up assays come after a bar, where shown). Calls follow the shape of the dose curve; as a rule, active = well fitted curve in the direction sought with a large enough effect; inconclusive = small, poorly fitted or top-dose-only effect, or another doubt; inactive = no such curve, though single readings can be large; an effect the other way counts as inactive or inconclusive.

CCC1OC2(C)C(O)C(/C=C/C=C/C=C/c3oc(=O)cc(OC)c3C)OC1(C)C2OC(C)=O (centres undefined)	none (no result: Rab9 prom act, ELG1 repair inh, NPC1 prom act, FLuc modulator, SMN2 splice up, ELG1 genotox) | ELG1 FLuc counter inconclusive | ELG1 Luc conf 2.2µM | ELG1 MMS Luc 0.2µM | ELG1 5-FU inactive | ELG1 MMS viab 0.16µM | ELG1 unstim viab inconclusive | FLuc enzyme inactive
NC(=S)c1cn(C2OC(CO)C(O)C2O)c2ncnc(N)c12 (centres undefined)	ELG1 repair inh 0.41µM (no result: SMN2 splice up) | ELG1 FLuc counter inconclusive | ELG1 Luc conf 0.16µM | ELG1 MMS Luc 0.32µM | ELG1 5-FU inactive | ELG1 MMS viab 2µM | ELG1 unstim viab inconclusive | FLuc enzyme inactive
CCCC[C@H]1C(=O)O[C@H](C)[C@H](NC(=O)c2cccc(NC=O)c2OC)C(=O)O[C@@H](C)[C@@H]1OC(=O)CC(C)C	none (no result: Rab9 prom act, ELG1 repair inh, NPC1 prom act, FLuc modulator, ELG1 genotox)
C[C@@H]1C[C@H]2OC(=O)C3(CO3)[C@H]2[C@H](O)[C@]2(C)C(=O)C3OC3[C@@H]12 (some centres undefined)	ELG1 repair inh inconclusive (no result: SMN2 splice up)
FC(Cl)(Cl)Cl	none (no result: Rab9 prom act, ELG1 repair inh, NPC1 prom act, FLuc modulator, ELG1 genotox)
COc1ccc(C(Nc2ccccc2)P(=O)(Oc2ccccc2)Oc2ccccc2)cc1 (centres undefined)	ELG1 repair inh inconclusive | ELG1 FLuc counter inactive | ELG1 Luc conf 7.1µM | ELG1 MMS Luc inconclusive | ELG1 5-FU inconclusive | ELG1 MMS viab inconclusive | ELG1 unstim viab inconclusive | FLuc enzyme inactive
CCC(Cl)[N+](=O)[O-] (centres undefined)	none (no result: Rab9 prom act, ELG1 repair inh, NPC1 prom act, FLuc modulator, ELG1 genotox)
CN[C@@H]1C[C@@]2(C)O[C@@H]([C@@H]1OC)n1c3ccccc3c3c4c(c5c6ccccc6n2c5c31)C(=O)NC4	none (no result: Rab9 prom act, ELG1 repair inh, NPC1 prom act, FLuc modulator, SMN2 splice up, ELG1 genotox) | ELG1 FLuc counter 0.71µM | ELG1 Luc conf 0.5µM | ELG1 MMS Luc 0.32µM | ELG1 5-FU 11µM | ELG1 MMS viab 1µM | ELG1 unstim viab 5µM | FLuc enzyme inactive
CCCCCCCC(=O)Cl	none (no result: Rab9 prom act, ELG1 repair inh, NPC1 prom act, FLuc modulator, ELG1 genotox)
Oc1cc(Cl)ccc1Cl	none (no result: Rab9 prom act, ELG1 repair inh, NPC1 prom act, FLuc modulator, ELG1 genotox)
O=C(Nc1cc(C(F)(F)F)cc(C(F)(F)F)c1)c1cc(Cl)ccc1O	none (no result: Rab9 prom act, ELG1 repair inh, NPC1 prom act, FLuc modulator, SMN2 splice up, ELG1 genotox) | ELG1 FLuc counter inconclusive | ELG1 Luc conf 0.71µM | ELG1 MMS Luc 0.35µM | ELG1 5-FU inconclusive | ELG1 MMS viab 0.4µM | ELG1 unstim viab inconclusive | FLuc enzyme inactive
CCOP(=O)(OCC)C(Nc1cccc([N+](=O)[O-])c1)c1ccc(OC)cc1 (centres undefined)	ELG1 repair inh inconclusive (no result: SMN2 splice up)
CC(=O)OC[C@]12CCC(C)=C[C@H]1O[C@@H]1[C@H](O)[C@@H](OC(C)=O)[C@@]2(C)[C@]12CO2	ELG1 repair inh 0.018µM (no result: SMN2 splice up) | ELG1 FLuc counter inconclusive | ELG1 Luc conf 0.028µM | ELG1 MMS Luc 0.018µM | ELG1 5-FU inactive | ELG1 MMS viab 0.044µM | ELG1 unstim viab inconclusive | FLuc enzyme inactive
